Assay outcomes deposited in PubChem by several laboratories.
Shown are actives, neighbours in structure and some others; about 1.9% of the full set was active somewhere.
eIF4E 4G PPI: eIF4E–eIF4G protein interaction inhibitors, primary screen, biochemical, uHTS, TR-FRET, eIF4GI fragment | Eukaryotic translation initiation factor 4E (Mus musculus) + Eukaryotic translation … | TR-FRET eIF4E-eIF4GI(517-606) binding, 2 h | inhibition, % at 21.7 µM | 220,000 tested, 0.37% active;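 active = inhibition above about 30%, limit read from the data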;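 also: 0% = full FRET control wells and 100% = background wells lacking eIF4GI fragment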
eIF4H inh: human eIF4H binding inhibitors, primary screen, translation initiation inhibitor project, biochemical, uHTS, fluorescence polarization. AID 2012, 2009. eIF4H fluorescence polarization binding assay. 290,000 tested, 0.94% active. Eukaryotic translation initiation factor 4H (Homo sapiens), Q15056. inhibition, % at 35 µM;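 also: calls also rest on retests at 20 µM and on dose response follow-up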
14-3-3 Bad inh: inhibitors of 14-3-3 zeta/Bad binding, primary screen, biochemical, TR-FRET, bovine 14-3-3 zeta. 220,000 tested, 0.71% active. inhibition, % at 21.7 µM. AID 781, 2007. 14-3-3 protein zeta/delta (Bos taurus), P63103. TR-FRET 14-3-3zeta/Dy647-pBad peptide displacement, 1 h;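 active = inhibition above about 70%, limit read from the data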;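 also: 0% = full 14-3-3 plus peptide FRET controls and 100% = background without 14-3-3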
Target sequence (P63103 whole entry, looked up): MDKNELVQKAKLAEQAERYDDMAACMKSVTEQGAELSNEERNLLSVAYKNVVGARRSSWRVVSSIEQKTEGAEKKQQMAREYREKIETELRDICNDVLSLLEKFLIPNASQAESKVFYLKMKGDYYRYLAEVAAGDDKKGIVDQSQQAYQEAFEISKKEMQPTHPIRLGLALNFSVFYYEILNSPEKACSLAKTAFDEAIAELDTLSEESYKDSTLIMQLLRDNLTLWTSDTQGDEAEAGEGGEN
MLLE-PAM2 inh: inhibitors of PABP1 MLLE–PAM2 peptide binding, primary screen, biochemical, fluorescence polarization, FITC-PAM2, GST-MLLE. inhibition, % at 20 µM. 360,000 tested, 0.36% active; in the data active = inhibition above about 35%, passing the limit was not always enough;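 also: plate controls were DMSO wells with GST-MLLE for no effect and wells lacking GST-MLLE protein for full effect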
PABP polyA inh: PABP poly(A) RNA binding inhibitors, primary screen, biochemical, fluorescence polarization, uHTS; calls only at 35 µM; 290,000 tested, 1% active; AID 2014, 2009;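 also: calls also rest on retests at 20 µM and on dose response follow-up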
* marks the source's active call; other numbers are inactive results; i = inactive; ? = inconclusive; · = no result shown; + = active, no number; [ ] = another dose, or the depositor's remark. Unless noted, no rule for the calls is given here.

SMILES	eIF4E 4G PPI	eIF4H inh	14-3-3 Bad inh	MLLE-PAM2 inh	PABP polyA inh
Cc1ccc(S(=O)(=O)Nc2cc(Cl)c(O)c3ncccc23)cc1	·	18	·	41*	i
CNC(=S)SCCOc1ccccc1	-5	-19	12	36*	i
N#C/C(=C\Nc1ccc2cn[nH]c2c1)c1nc(-c2ccc(Cl)cc2)cs1	23	10	91*	-23	i
Cc1[nH]c2ccccc2c1C(c1ccccn1)c1c(C)[nH]c2ccccc12	0	55*	2	7	+
CC1(OC(=O)C2CCCC2)C(=O)C=C2C=C(c3ccsc3)N(CCN3CCOCC3)C=C2C1=O (centres undefined)	-3	101	-7	·	+
CC1CC(C)(C)NC(=S)N1CCCC(=O)Nc1ccc(Cl)cc1 (centres undefined)	2	+	-25	-93	+
CCCn1c(C)cc(-c2csc(N)n2)c1C	-2	122*	74*	22	i
CCCOc1ccc(/C(O)=C2\C(=O)C(=O)N(CCCOC)C23C(=O)N(C)c2ccccc23)cc1 (centres undefined)	14	2	70*	-7	i
Cc1c(C=C(C#N)c2ccc([N+](=O)[O-])cc2)c(=O)n(-c2ccccc2)n1C	·	·	·	-15	·
CC1CCN(C(=O)c2ccc3c(c2)NC(=O)/C(=C/c2ccccc2)S3)CC1	·	·	·	8	·
COC(=O)/C(C#N)=C/c1ccc(OC(=O)c2ccccn2)cc1	8	6	-1	-75	i
CN1C(=O)N(C)C2(c3ccccc3)Nn3c(s/c(=C/c4ccco4)c3=O)=NC12c1ccccc1 (centres undefined)	6	50	-7	-12	+
O=C(CCc1c[nH]c2ccccc12)N1CCN(S(=O)(=O)c2ccc(F)cc2)CC1	·	·	·	-2	·
CCOc1ccc(N=CC2=C(O)CC(c3ccco3)CC2=O)cc1 (centres undefined)	-3	4	-8	6	i
Cc1cc(C)c(S(=O)(=O)c2cccc(Cl)c2)c(=O)[nH]1	·	-2	·	-15	i
Brc1ccc(Nc2nc3ccccc3n3nnnc23)cc1	-5	79*	-2	·	+
O=[N+]([O-])c1ccc(OS(=O)(=O)Cc2ccccc2)cc1	-1	2.5*	-1	7	+
COC(=O)c1ccccc1NC(=O)Cn1nc2n(C)c3ccccc3n2c(=O)c1=O	3	-20	93*	·	i
CCC1c2ccc(C)n2CCN1C(=O)Nc1ccc(F)cc1 (centres undefined)	-1	113*	-7	0	+
CN(C)C(=O)c1ccc(NC(=O)c2cc(-c3ccco3)nc3ccccc23)cc1	·	77*	·	2	+
c1ccc2c(c1)oc1c(NCCN3CCOCC3)ncnc12	2	2	58	-3	i
O=C(CCn1c(=O)oc2ccc(Cl)cc21)N1CCN(c2ccccc2)CC1	·	-10	·	-3	i
Cc1ccc2c(CN3CCCc4ccccc43)cc(=O)oc2c1C	6	34*	-9	-25	+
COc1cc(CNc2ccc(N3CCCC3)cc2)ccc1OCc1ccccc1	7	0	7	-33	i
CCOC(=O)CCCCC(=O)c1[nH]c(=O)[nH]c1CSc1nc(-c2ccccc2)c(C#N)c(=O)[nH]1	1	0	6	40*	i
SMILES	eIF4E 4G PPI	eIF4H inh	14-3-3 Bad inh	MLLE-PAM2 inh	PABP polyA inh
CC(CN1CCCC1)OC(=O)c1ccc(Br)cc1 (centres undefined)	·	2	·	-2	i
CC1Cc2ccccc2N1Cc1ccc([N+](=O)[O-])cc1 (centres undefined)	·	8	·	-2	i
COC(=O)CC(NC(=S)NC(=O)c1ccccc1)c1ccc(Br)cc1 (centres undefined)	·	16	·	46*	i
Cc1ccc(-c2nnc(N(C)C(=O)C3CCCO3)s2)cn1 (centres undefined)	0	-4	75*	9	i
COc1ccc(C(=O)N2CCCc3ccccc32)cc1	-2	-3	88*	-2	i
CCC(C)n1c(=N)c(C#N)cc2c(=O)n3cc(C)ccc3nc21 (centres undefined)	2	58*	-5	-5	+
CN1CCN(C2=C(Cl)C(=O)N(CCc3ccccc3)C2=O)CC1	-16	?	13	51*	i
CN(C)CCNCCCNc1c2ccccc2nc2cccc([N+](=O)[O-])c12	·	·	·	52*	·
O=S(=O)(c1ccccc1)N1CCN(c2nnc(-c3ccccc3)c3ccccc23)CC1	-1	-9	-2	2	i
NC(=O)CN(Cc1ccccc1)S(=O)(=O)c1ccc2c(c1)OCCO2	·	-6	·	7	i
Cc1c(C(=O)O)cccc1N1C(=O)Nc2ccccc2N1O	-1	-4	7	-11	i
N#Cc1cc([N+](=O)[O-])cnc1N(CCO)CCO	0	12	6	7	i
Oc1ccc(/C=N/NC(=S)Nc2cccnc2)cc1O	-1	68	84*[fluorescence artefact?]	40*	+
O=c1cc(O)c2sc(Nc3ccc(F)c(Cl)c3)nc2[nH]1	7	26	-22	-43	i
COc1cc(CNCc2ccccn2)ccc1OCc1cccc(Cl)c1	-2	3	88*	3	i
O=c1cc(-c2ccccc2)nc(SCc2ccc(F)cc2)[nH]1	-2	+	11	-5	i
Cc1cccc2c1N(CCCOc1ccccc1)C(=O)C2=O	5	-7	-5	5	i
Cc1ccc(C(=O)/C=C/C(=O)c2ccc(C)cc2)cc1	5	·	-2	1	+
COc1ccccc1-n1nnnc1SC(C)C(=O)NC1CCCC1 (centres undefined)	·	·	·	-12	·
CCc1c(C)sc(NC(=O)CC#N)c1C#N	-5	74*	-4	-16	+
CCN(CC)Cc1cc(O)c(CN(CC)CC)cc1O	23	?	17	74*	i
COc1ccccc1NC(=O)c1ccc(N2CC3CC(C2)c2cccc(=O)n2C3)c(NC(=O)c2ccncc2)c1 (centres undefined)	·	-5	·	9	i
COCCN(Cc1nnc(-c2cccs2)o1)C(=O)CN1C(=O)NC2(CCCCC2)C1=O	·	·	·	11	·
COc1ccc(C2CC(=O)N3CN(c4ccccc4F)CSC3=C2C#N)cc1OC (centres undefined)	5	14	-3	-17	i
COCC(C)n1c(SCC(=O)Nc2sccc2C(N)=O)nc2ccccc2c1=O (centres undefined)	·	·	·	2	·
Cc1ccc(C)c2c1cc(C)c1nnc(SCC(=O)c3cccs3)n12	-3	-5	6	-43	i
CC(C)NC(=O)c1sc2nc(-c3cccs3)cc(-c3cccs3)c2c1N	6	1	-6	·	i
CCCCCOC(=O)Nc1ccc(S(=O)(=O)Nc2cccc([N+](=O)[O-])c2)cc1	7	4	-16	3	i
N#Cc1c(-c2ccccc2)nc(SCC(=O)N(c2ccccc2)c2ccccc2)[nH]c1=O	2	-9	8	-7	i
CCCn1c(NC(=O)CN2C(=O)NC3(CCCC3)C2=O)nc2ccccc21	·	·	·	9	·
